Holding throughout (experiment): PBM binding z-score (relative to random genomic background probes); higher = stronger binding; sequences stand for … in GC…GCGATTGACAGCGTAGAATGAAGG
In test [1] the test system is PPARg:RXRa DBDmut IVT, anti-RXR (DBD mutation: RXRa K156A/R161A, NR concentration 270 nM, RXRa partner concentration 90 nM). In outline: (§1)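 Binding z-scores take random background probes as their reference. They come from custom Agilent 4×180K protein-binding microarrays incubated 1 h with ligand-free nuclear receptor dimers, with antibodies against each partner (one per run) detecting binding. Scanned fluorescence was regression-normalized.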

The subject of test [2] is PPARg:RXRa IVT, anti-PPARg (NR concentration 270 nM, RXRa partner concentration 90 nM). In outline:
as §1

The test system of test [3] is PPARg DBDmut:RXRa IVT, anti-PPARg (DBD mutation: PPARg1 K132A/R137A, NR concentration 270 nM, RXRa partner concentration 90 nM). In outline: as §1
For test [4], the system named is PPARg DBDmut IVT, anti-PPARg (DBD mutation: PPARg1 K132A/R137A, NR concentration 270 nM). The method in brief:
as §1

Test [5] has as its system PPARg homodimer (NR concentration 180 nM). The method in brief:
as §1

Test [6] relates to PXR:RXRa (NR concentration 270 nM, RXRa partner concentration 90 nM). In outline: as §1
Test [7] concerns PXR homodimer (NR concentration 270 nM). The method in brief:
as §1

Test [8] deals with RARa:RXR (NR concentration 270 nM, RXRa partner concentration 90 nM). In outline:
as §1

Test [9] concerns RARa homodimer (NR concentration 270 nM). In outline:
as §1

For test [10], the system named is RARb:RXRa (NR concentration 270 nM, RXRa partner concentration 90 nM). In outline:
as §1

For TCCTATAGGTAAAAGGTGAAAGTCGGTGTGGTAA, the PBM binding z-score amounted to 3.53 in test [1]; 3.95 in test [2]; 0.0451 in test [3]; 0.327 in test [4]; 1.1 in test [5]; 1.66 in test [6]. The PBM binding z-score in [7] came to 0.259; in test [8] it was 2.87; in test [9], 0.703; in test [10], 1.85.

With TCATATAGGTAAAGGGGAAAGTCGAACGATATGA, the PBM binding z-score in [1] came out at 4.16; in [2] it was 2.85; in test [3] it was 1.41; in test [4], 1.19; in [5], 0.621; in test [6], 0.551. In addition, the PBM binding z-score in [7] came to 0.506; in test [8], 0.562; in test [9] it was 0.996; in test [10], 0.83.

GCGACTGGGGCATCAGCAGGTTACCCTAACTTAA: the PBM binding z-score in [1] is 3.51; in test [2], 2.87; in test [3], -0.922; in test [4] it was -0.0321; in test [5] it was 0.248; in [6], 0.197. The PBM binding z-score in [7] is -0.267; in test [8] it was 0.596; in [9], -0.765; in test [10] it was 0.794.

Regarding TCTCGGAGAACACGAAGGTCAGAGCTTTCCAGAG, the PBM binding z-score was 1.08 in test [1]; 0.106 in test [2]; -2.09 in test [3]; -1.27 in [4]; 0.419 in test [5]; 1.29 in test [6]. In addition, the PBM binding z-score in test [7] was -0.535; in [8] it was 1.67; in test [9], -0.665; in test [10] it was 2.49.

Turning to AATACAGGGTCATCGTGGGCCAGAGTACGCACAG, the PBM binding z-score in test [1] was 2.57; in [2] it was 4.37; in test [3] it was 0.764; in test [4], 1.07; in test [5], 2.16; in test [6], 4.59. Further, the PBM binding z-score stood at 0.368 in [7], 4.92 in test [8], 0.514 in test [9] and 4.36 in test [10].

Turning to CGTCCAAGGTCAAAGCTCAGTGAAGAGATGACGG, the PBM binding z-score in [1] was 3.54; in test [2], 3.35; in test [3] it was 0.259; in [4], -0.242; in [5] it was 3.06; in test [6], 3.96. Moreover, the PBM binding z-score was 0.865 in test [7], 4.6 in test [8], 1.16 in test [9] and 5.14 in test [10].

GCTTGTAGATCAAGGTTAAGAACGACTAAGCTAA: the PBM binding z-score is 1.08 in [1]; 1.15 in test [2]; 0.637 in [3]; -0.445 in [4]; 0.356 in test [5]; 0.364 in [6]. Besides, the PBM binding z-score in [7] is -0.0676; in test [8] it was 0.827; in [9], 0.211; in [10], 0.716.

As to TCTAGCAGGCCAGAGGGTCACTCATGAGGTACGG, the PBM binding z-score was 0.668 in test [1]; 1.02 in test [2]; -0.735 in [3]; -1.14 in [4]; 0.486 in test [5]; 1.64 in test [6]. In addition, the PBM binding z-score in test [7] was -0.579; in [8] it was 2.5; in test [9], -0.79; in test [10] it was 2.24.

For the sequence ACTCGGAGGACAAAGGTCAGAGCGACGCCAGTGA, the PBM binding z-score is 0.874 in test [1]; 3.53 in test [2]; -0.107 in [3]; -0.757 in test [4]; 3.73 in [5]; 4.04 in [6]. Besides, the PBM binding z-score worked out at 0.438 in test [7], 4.89 in [8], 0.829 in [9] and 4.57 in [10].

Take AGTCAGAGTTCAGGACGAGGTAACGTAAAGCACG: the PBM binding z-score in test [1] is -0.749; in test [2] it was 0.676; in test [3], 0.355; in [4] it was -0.341; in test [5], 1.36; in test [6] it was 3.45. The PBM binding z-score was found to be 1.88 in test [7], 2.67 in test [8], 0.511 in test [9] and 3.62 in test [10].

Take AGAATGAGGTGAAGATCAGGGAAACAGAATACAT: the PBM binding z-score in test [1] came to 4.13; in test [2], 4.03; in test [3], 1.46; in [4], 0.73; in test [5], 0.633; in test [6] it was 0.242. The PBM binding z-score in test [7] worked out at 0.183; in test [8], 0.786; in test [9], 0.494; in test [10], 1.32.

As for TCTTGTAGATCAAGCAGGTTAAGAGAGCCTGAGT, the PBM binding z-score in [1] was 1.44; in [2], 0.423; in [3], -0.603; in [4], -0.0222; in test [5], -0.58; in test [6] it was 0.103. For the same sequence, the PBM binding z-score in [7] is -0.227; in test [8], -0.116; in test [9] it was -0.124; in test [10] it was 0.0485.
